ERAP1 HTS inh = blocks human ERAP1 aminopeptidase activity; 340,000 compounds, 0.15% hits; recombinant ERAP1, Leu-AMC fluorescence, 60 min; inhibition, % at 10.7 µM; Q9NZ08;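 active means mean replicate inhibition of at least 30%, or all replicates individually reaching that 30% level; inactive means mean below 30% and not every replicate reaching it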;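 further: 0% = neutral control wells and 100% = L-leucinethiol positive control wells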
FGF22 binding = FGF22 (human) thermal shift binding. Q9HCT0. activity (Tm shift, normalised), % at 9.99 µM. AID 651658. 340,000 compounds, 1.5% hits. recombinant FGF22 thermal shift, SYPRO orange fluorescence; percent of sucrose octasulfate shift, DMSO zero;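 active means mean Tm shift, scaled 0 neutral to 100 positive control, at about 1.3% or above, every replicate too, limit read from the data; inconclusive means no clear call, values can overlap the other calls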
Target sequence (Q9HCT0 whole entry, looked up): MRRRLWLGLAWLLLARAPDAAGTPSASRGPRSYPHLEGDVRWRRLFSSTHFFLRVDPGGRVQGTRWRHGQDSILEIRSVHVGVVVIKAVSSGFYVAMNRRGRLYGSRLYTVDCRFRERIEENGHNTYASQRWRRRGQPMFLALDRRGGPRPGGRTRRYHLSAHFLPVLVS
RAD52 inh = RAD52 (human) annealing inhibition. inhibition, % at 18.7 µM. AID 651710. P43351. 360,000 compounds, 0.46% hits. recombinant RAD52 DNA annealing, FRET fluorescence;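 active means every replicate showing at least 50% inhibition; inconclusive means mean inhibition at least 50% but not in every replicate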
Target sequence (P43351 whole entry, looked up): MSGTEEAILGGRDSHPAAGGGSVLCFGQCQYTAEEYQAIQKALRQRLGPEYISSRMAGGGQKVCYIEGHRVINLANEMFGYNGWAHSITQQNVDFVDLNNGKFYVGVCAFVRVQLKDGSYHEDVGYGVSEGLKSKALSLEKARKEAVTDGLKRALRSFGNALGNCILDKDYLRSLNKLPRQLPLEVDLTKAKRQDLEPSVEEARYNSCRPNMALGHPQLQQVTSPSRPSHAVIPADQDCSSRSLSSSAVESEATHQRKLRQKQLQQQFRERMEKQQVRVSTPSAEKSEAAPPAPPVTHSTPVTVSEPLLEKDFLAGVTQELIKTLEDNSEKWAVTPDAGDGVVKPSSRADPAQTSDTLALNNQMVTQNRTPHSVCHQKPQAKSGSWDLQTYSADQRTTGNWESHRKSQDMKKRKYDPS
MLL AF4-AF9 inh = inhibitors of human MLL-AF4/AF9 interaction; P42568; AlphaScreen, biotin-AF4 peptide binding to FLAG-AF9; inhibition, % at 10 µM; 350,000 compounds, 0.47% hits; AID 651704;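 active means every replicate reaching a set inhibition limit, whatever the replicate mean, cut at about 25% in these data; inconclusive means mean inhibition reaches that limit but some replicates miss it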;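 further: 0% = plate neutral control median and 100% = total signal loss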
DENV2 CPE = inhibitors of DENV2 cytopathic effect; DENV2-infected cells, cytopathic effect rescue, plate reader; CPE inhibition, % at 9.99 µM; 350,000 compounds, 1.7% hits; in the data active means CPE inhibition above about 20%, passing the limit was not always enough; inconclusive means no clear call, values can overlap the other calls; tested in BHK-21 cells;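 further: 0% = median of neutral control wells and 100% = median of positive control wells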
Starred values were filed as active, the others as inactive; u = inconclusive; x = no result given; ! = not active in a repeat. In the library only some 4% were active in any assay of this set; here they are far more common.

SMILES	ERAP1 HTS inh	FGF22 binding	RAD52 inh	MLL AF4-AF9 inh	DENV2 CPE
COc1ccc([Si](C)(C)[C@@H]2[C@@H](CCO)O[C@]3(C(=O)N(Cc4ccc(NC(C)=O)cc4)c4ccccc43)[C@H]2C)cc1	1.8	0.8	-1.4	2.9	20.1*
Cc1cc2c(cc1C)C(=O)CCC2	2.7	0.0	-7.3	-0.5	-5.1
CC(=O)N1Cc2cc(C(=O)NCC(F)(F)F)nc(-c3cccc(-c4cncnc4)c3)c2[C@H]1CCO	3.4	0.1	5.8	2.2	5.2
O=C(Nc1ccccc1F)N1C[C@@H]2[C@H](c3ccccc31)[C@H](CO)N2C(=O)c1ccc(F)cc1	0.5	-0.1	-2.9	-1.3	34.9*
Cc1oc2cc3oc(=O)c(CCC(=O)NCCCn4ccnc4)c(C)c3cc2c1C	-0.4	0.4	23.8	3.3	20.9*
COc1ccc(S(=O)(=O)Nc2ccc3c(c2)C(=O)N([C@@H](C)CO)C[C@@H](C)[C@H](CN(C)Cc2ccc(C(=O)Nc4ccccc4N)cc2)OCCCC[C@@H](C)O3)cc1	-0.2	-0.4	55.3*	-0.4	-9.7
C[C@H](CO)N1C[C@H](C)[C@@H](CN(C)Cc2ccncc2)Oc2ccc(N(C)C)cc2C1=O	-3.0	-1.1	5.5	-2.6	47.3*
COc1ccccc1-c1cn(CC[C@H]2CC[C@H](NC(=O)C3CCC3)[C@H](CO)O2)nn1	-1.0	-0.6	9.3	0.8	34.8*
O=C(CCS(=O)(=O)c1ccccc1)Nc1ccc(-c2nc3ccccc3s2)cc1	-0.7	43.8*	-8.9	1.2	-6.7
CCN(CC)S(=O)(=O)c1ccc2[nH]c(=O)cc(C(=O)Nc3ccccc3N3CCCC3)c2c1	-2.2	0.3	-12.0	4.1	2.5
O=C1CCCN1CCc1cccc2ccccc12	-6.1	43.4*	-14.1	-6.3	-9.5
C[C@@H]1CCCCO[C@@H](CN(C)C(=O)NC2CCCCC2)[C@H](C)CN([C@@H](C)CO)C(=O)c2cc(NS(=O)(=O)c3cccs3)ccc2O1	1.5	-0.7	-25.9	-1.8	0.1
Cc1cc(C)cc(OCCCN2CCC(C(O)(c3ccccc3)c3ccccc3)CC2)c1	-1.6	0.3	1.5	7.3	-0.2
CCCCn1c(N)c(N(CC(C)C)C(=O)c2cc(Cl)nc3ccccc23)c(=O)[nH]c1=O	1.8	0.0	-8.9	-1.7	4.9
Cc1ccc(S(=O)(=O)Nc2ccc3c(c2)C(=O)N([C@@H](C)CO)C[C@@H](C)[C@@H](CN(C)S(=O)(=O)c2cccs2)OCCCC[C@@H](C)O3)cc1	1.0	-0.5	12.6	-2.8	39.6*
COc1ccc(CN(C)C[C@H]2OCCCC[C@@H](C)Oc3ccc(N(C)C)cc3C(=O)N([C@@H](C)CO)C[C@@H]2C)cc1	0.2	-0.7	9.5	7.6	14.7
COc1ccc(-c2ccc3c(c2)O[C@@H](CN(C)C(C)=O)[C@@H](C)CN([C@@H](C)CO)S3(=O)=O)cc1	2.0	-0.3	8.5	-1.7	-13.0
CCCN1C[C@H](C)[C@H](OC)CN(C)C(=O)c2cc(NS(=O)(=O)c3cn(C)cn3)ccc2OC[C@@H]1C	-1.3	0.1	9.3	-0.6	90.0*
COc1ccc(-c2cnc3c(c2)C(=O)N([C@H](C)CO)C[C@H](C)[C@@H](CN(C)C(=O)Cc2cccnc2)O3)cc1	1.3	0.1	-8.9	-2.4	8.1
C[C@@H]1CCCCO[C@@H](CN(C)Cc2ccc3c(c2)OCO3)[C@H](C)CN([C@@H](C)CO)C(=O)c2cc(NS(=O)(=O)c3cccs3)ccc2O1	x	-0.2	x	x	112.1*!
CCCN1C[C@@H](C)[C@@H](OC)CN(C)C(=O)c2cc(NC(=O)c3cccc(F)c3)ccc2OC[C@@H]1C	3.8	0.2	11.9	-0.4	27.4*
COCC(=O)N1[C@H](CO)[C@@H](c2ccccc2)C12CN(C(=O)c1ccc(F)cc1)C2	-0.9	0.0	-5.4	-3.1	-10.0
CN(C)S(=O)(=O)c1cccc(C(=O)Nc2ccc(S(=O)(=O)N3CCCC3)cc2)c1	1.4	44.1*	-8.1	0.2	-1.8
CSc1cc(-c2ccccc2)[nH]c(=O)c1C#N	0.7	0.1	-11.7	-3.1	-3.9
Cc1noc(C)c1S(=O)(=O)N(C)C[C@@H]1Oc2ccc(NC(=O)Nc3ccc4c(c3)OCO4)cc2CC(=O)N([C@@H](C)CO)C[C@H]1C	-0.3	x	8.8	11.5	13.0
SMILES	ERAP1 HTS inh	FGF22 binding	RAD52 inh	MLL AF4-AF9 inh	DENV2 CPE
O=C(c1ccc(NC2=NC3CS(=O)(=O)CC3S2)cc1)N1CCN(c2ccc(F)cc2)CC1 (stereo not given)	0.5	-0.2	-10.7	0.6	u
O=C(Cc1ccccn1)NCC[C@H]1CC[C@H](NS(=O)(=O)c2ccc(F)cc2)[C@H](CO)O1	1.3	-0.3	-13.9	0.3	-1.1
COc1ccc(C(CCN2CCN(c3ccccc3)CC2)c2c(OC)cc(OC)c3c(-c4ccccc4)cc(=O)oc23)cc1 (stereo not given)	2.9	-0.1	4.1	4.9	58.9*
C/C(=N\NC(=O)c1ccc(CSc2nncn2C)cc1)c1cccs1	-0.1	43.3*	-6.1	-1.4	-5.7
Cc1noc(C)c1NC(=O)N(C)C[C@H]1Oc2ccc(NC(=O)C3CCCCC3)cc2CC(=O)N([C@H](C)CO)C[C@@H]1C	0.4	0.1	8.0	-0.2	-10.4
C[C@H]1CN([C@@H](C)CO)C(=O)CCCn2nncc2CO[C@H]1CN(C)CC1CCCCC1	-4.1	-0.1	1.9	-0.9	3.1
Cc1cccc(C)c1-n1c(SCC(=O)Nc2ccc(C(=O)O)cc2)nnc1-c1cccc(S(=O)(=O)N(C)C)c1	-3.9	43.2*	-7.9	-0.8	3.1
Cc1cn(-c2ccccc2)c(C)c1/C=N\Nc1nc(N2CCOCC2)nc(N2CCOCC2)n1	-1.8	43.1*	-24.6	11.7	1.2
N#Cc1ccccc1S(=O)(=O)N1CCN(CC(=O)NC(=O)NC2CCCCC2)CC1	1.2	-0.4	-9.4	-27.0	-3.7
C[C@H](CO)N1C[C@H](C)[C@H](CN(C)C)Oc2c(NC(=O)C3CC3)cccc2C1=O	-1.0	0.0	-13.8	-0.4	-7.4
COc1cc(NC(=O)[C@@H](Cc2ccccc2)NC(=O)[C@H]2O[C@@H](n3ccc(N)nc3=O)[C@H](O)[C@@H]2O)cc(OC)c1OC	-1.7	0.1	-8.2	x	u
Cc1nn(CC(=O)c2cccc(Cl)c2)c(C)c1[N+](=O)[O-]	3.5	43.2*	-88.1	2.1	2.7
C[C@H](CO)N1C[C@H](C)[C@@H](CN(C)C(=O)c2cnccn2)Oc2ncc(C#CCC3CCCC3)cc2C1=O	1.0	-0.1	0.5	-0.6	36.1*
CC[C@@]1(C(=O)OC)N[C@H](CN(C)C(=O)c2ccc(F)cc2)[C@@H]2C(=O)N(C)C(=O)[C@@H]21	-5.1	0.6	-7.2	-0.9	16.0
CC1(c2nnnn2Cc2ccccc2)CCC(=O)N1CCCn1ccnc1 (stereo not given)	x	-0.1	-12.2	-2.1	26.1*
Cc1ccc(S(=O)(=O)N2C[C@@H](O)COC[C@@H]3O[C@@H](CC(=O)NCC4CCCCC4)CC[C@H]32)cc1	3.5	-0.3	60.0*	20.0	4.7
CC(C)C#Cc1ccc([C@@H]2[C@H]3CN(CC4CC4)CCCCN3[C@H]2CO)cc1	1.3	-0.4	25.1	-0.2	26.1*
CCOC(=O)C1CCN(C2=C(NS(=O)(=O)c3ccc(Br)cc3)C(=O)c3ccccc3C2=O)CC1	3.0	-0.4	-6.4	38.5*	18.2
C#CCOCCOCCOCCNc1nc(N2CCN(C(=O)[C@H](CCC(=O)O)n3cc([C@@H](N)CO)nn3)CC2)nc(N2CCN(C(=O)[C@H](CCC(=O)O)n3cc([C@@H](N)CCSC)nn3)CC2)n1	-2.1	-0.1	-6.9	-9.0	11.6
N#C[C@@H]1[C@H](c2ccc(-c3cccc(F)c3)cc2)[C@@H](CO)N1C(=O)NC1CCCCC1	1.4	x	-66.9	-1.0	-20.0
CCOC(=O)N1CCN(C(=O)COC(=O)COc2c(C)cc(C)cc2C)CC1	-0.9	x	3.6	-13.8	-0.1
Cc1ccc(SCCC(=O)NNC(=O)c2ccccc2F)cc1	-0.5	43.4*	-10.3	-6.0	3.9
Cc1ccc([C@@H]2CC=C(C(=O)O)[C@H](c3ccccc3F)N2S(=O)(=O)c2ccc(C)cc2)cc1	-1.7	0.5	-15.4	5.2	-6.4
